# Test results as given in PubChem BioAssay AID430 (Sanford-Burnham Center for Chemical Genomics, 2006).
# Several values for one entry are separate records, joined by “and”; a condition that tells them apart may be missing. Equal values may be shown once. Out of some 63,000 compounds screened, about 1,100 (1.7%) were called active. No stated cut-off is given here; in the data, active means cytotoxicity above about 50%; inactive means the rest. This excerpt belongs to a sample that is enriched for actives. Measured potencies and affinities stand elsewhere. The source holds several records for some structures; these can differ, active in one and inactive in another.
# Assay: cytotoxicity in HPDE-C7 cells, cell-based, fluorescence, HTS (AID 430);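 further: cells exposed to compound for 48 hours before viability readout; 0% = vehicle and 100% = reference cytotoxic drug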
# Conditions: HPDE-C7 pancreatic duct cells viability, at 10 µM, stronger effect = higher value
row,SMILES,cytotoxicity
1,O=C(Nc1ccc(S(=O)(=O)NCCc2ccccc2)cc1)c1ccc(Br)o1,12% (inactive)
2,COc1ccc2[nH]c(=O)c(CN(Cc3ccco3)C(=O)c3ccccc3)cc2c1,-8.8% (inactive)
3,CCOc1ccc(S(=O)(=O)n2cnc3cc(C)c(C)cc32)cc1,8.7% (inactive)
4,COc1ccccc1-c1nc(-c2cccc(C)c2)no1,9.9% (inactive)
5,Nc1c(C(=O)NCCN2CCOCC2)c2nc3ccccc3nc2n1CCc1ccccc1F,0.5% (inactive)
6,CCOCC(=O)Nc1ccc(S(=O)(=O)NCCc2ccccc2)cc1,4.2% (inactive)
7,CCCn1c(C)cc(C(=O)COc2ncnc3sccc23)c1C,-1.4% (inactive)
8,CCCCN(CC)S(=O)(=O)c1ccc(C(=O)Nc2nnc(CSC)o2)cc1,23.6% (inactive)
9,CCOC(=O)C1CCCN(CC(=O)NC2=Nc3ccccc3N=C(C)C2c2ccccc2)C1 (configuration not stated),3.8% (inactive)
10,COCCOC(=O)c1[nH]c2c(c1C)C(=O)CC(c1ccc(F)cc1)C2 (configuration not stated),4.9% (inactive)
11,COCc1cc(=O)[nH]c(Nc2nc3ccc(C)cc3o2)n1,51.7% (active)
12,CC(=O)c1c(C)[nH]c(C(=O)N2CCc3ccccc32)c1C,1.3% (inactive)
13,Cc1ccccc1CSc1ncc(C#N)c(N)n1,-10.1% (inactive)
14,Cc1cc(Nc2ccccc2)n(-c2nc3ccccc3[nH]2)n1,4% (inactive)
15,COCCOC(=O)c1c(C)oc2ccc(NS(=O)(=O)c3ccccc3)cc12,12.7% (inactive)
16,CCOC(=O)C1=C(C)NC2=C(C(=O)CCC2)C1c1ccc(N(C)C)cc1 (configuration not stated),1.2% (inactive)
17,COc1ccc(C2=NOC(C(=O)NCc3ccccc3)C2)cc1 (configuration not stated),54.5% (active)
18,CCOC(=O)c1[nH]c(C)c(C(=O)Nc2ccccc2F)c1C,43.6% (inactive)
19,COc1cc(NC(=O)Nc2ccccc2OC)c(OC)cc1NC(=O)CN1CCCCC1,1.9% (inactive)
20,COc1cc(CNc2ccc(C)c(C)c2)cc(OC)c1OC,46.9% (inactive)
21,CC(=O)Nc1nc(C)c(-c2csc(Nc3ccc(O)cc3)n2)s1,58.6% (active)
22,O=C(Nc1ccc(N2CCOCC2)cc1)c1ccc2nc(-c3ccco3)c(-c3ccco3)nc2c1,-9.4% (inactive)
23,CC1=CC(C)(C)N2C(=O)C3(C(C#N)=C(N)Oc4cc(O)ccc43)c3cccc1c32 (configuration not stated),68.4% (active)
24,CC(=O)Nc1nonc1NC(C)=O,-3.4% (inactive)
25,CCC1CCCCN1S(=O)(=O)c1ccc(C(=O)Nc2nnc(-c3cccs3)o2)cc1 (configuration not stated),37.7% (inactive)
26,O=C(Cc1cn2ccsc2n1)Nc1nc2c(s1)CN(Cc1ccccc1)CC2,-4.7% (inactive)

row,SMILES,cytotoxicity
1,CCN(CC)CCNC(=O)c1c(C)oc2cc(Br)c(OC)cc12,1.8% (inactive)
2,COc1ccccc1-n1cnc2cc(NC(C)=O)ccc21,-8.6% (inactive)
3,C=CCn1c(=N)n(CC(=O)O)c2ccccc21,-15.2% (inactive)
4,Cc1nn(C(C)(C)C)c(OC(=O)c2ccc3c(c2)OCO3)c1S(=O)(=O)c1ccccc1,60.9% (active)
5,Cc1ccc2cc(CN(Cc3nnnn3Cc3ccco3)CC3CCCO3)c(=O)[nH]c2c1C (configuration not stated),-0.4% (inactive)
6,CC1CCCCN1S(=O)(=O)c1coc(C(N)=O)c1 (configuration not stated),-2.9% (inactive)
7,CCOC(=O)N1CCC(N2CCN(S(=O)(=O)c3ccc(NC(C)=O)cc3)CC2)CC1,-12.8% (inactive)
8,COCCCN1C(=O)c2[nH]nc(-c3cc(C)cc(C)c3O)c2C1c1ccc(O)c(OC)c1 (configuration not stated),-2.5% (inactive)
9,Clc1ccc2nc(NC3=NCN(CCN4CCOCC4)CN3)nc(-c3ccccc3)c2c1,-2.9% (inactive)
10,O=C(Nc1cccc(NC(=O)N2CCN(c3ccccc3)CC2)c1)N1CCN(c2ccccc2)CC1,56.3% (active)
11,Cc1onc(-c2ccccc2Cl)c1C(=O)Oc1cc(N)n(S(=O)(=O)c2ccc(F)cc2)n1,32.7% (inactive)
12,NS(=O)(=O)c1ccc(Nc2nc(-c3ccc(O)cc3)cs2)cc1,-1.2% (inactive)
13,CCc1nnc(NC(=O)CSc2nnc(-c3ccccc3O)n2-c2ccc(C)cc2)s1,-7.9% (inactive)
14,COc1ccc(-c2nnc(COc3ccc4ccccc4c3)o2)cc1OC,4.4% (inactive)
15,CCC1CCCCN1C(=O)CSc1nnc(-c2ccc(Cl)cc2)o1 (configuration not stated),1.2% (inactive)
16,COc1ccc(CNC(=O)C2CCN(S(=O)(=O)c3cccc4cccnc34)CC2)cc1,2% (inactive)
17,CC(C)c1cc(C(=O)Nc2cccc(Cl)c2)no1,1.6% (inactive)
18,COc1ccc(CN(CCCN2CCOCC2)S(=O)(=O)N(C)C)cc1OC,-7.2% (inactive)
19,CCc1ccc(C(=O)N2CCN(c3ccc(F)cc3)CC2)s1,-18.1% (inactive)
20,CC(NC(=O)Cn1cnc2c1c(=O)n(C)c(=O)n2C)c1ccccc1 (configuration not stated),-1.6% (inactive)
21,Cc1nn(CCC(=O)O)c2nc(-c3cccnc3)cc(C(F)(F)F)c12,-17.9% (inactive)
22,CCCc1cc(C(=O)Cc2ccc(F)cc2)c(O)cc1O,78.8% (active)
23,O=C(Nc1ccccc1N1CCN(C(=O)c2ccc(Cl)cc2)CC1)c1cc2ccccc2o1,-2.7% (inactive)
24,Cc1ccc(CCNC(=O)C2CCCN(S(=O)(=O)c3cnc[nH]3)C2)cc1 (configuration not stated),-8.4% (inactive)
25,CC(=O)N(Cc1cc(=O)[nH]c2ccccc12)c1cccc(C)c1,12% (inactive)
26,CC(=O)N1C(=O)C2(Nc3ccccc3N2)c2ccccc21,-0.7% (inactive)

row,SMILES,cytotoxicity
1,CC(C)(C)SCCNS(=O)(=O)c1ccc(F)cc1,5.7% (inactive)
2,CN(c1ccccc1)S(=O)(=O)c1ccc(C(=O)Nc2nccs2)cc1,-7.3% (inactive)
3,Cc1ccc(SC/C(O)=C(\C#N)c2nc3ccccc3s2)cc1,79.2% (active)
4,O=C(O)C1CCN(C(=O)c2ccccc2C(=O)N2CCC(C(=O)O)CC2)CC1,-9.9% (inactive)
5,CC(C)n1c(C(=O)OCC(=O)NCc2ccc3c(c2)OCO3)cc2sccc21,45% (inactive)
6,Cn1c(OCc2cccnc2)nc2c1c(=O)n(Cc1ccccc1)c(=O)n2C,25% (inactive)
7,O=C(Nc1ccc2nc(-c3ccccc3)oc2c1)c1ccco1,68.7% (active)
8,CCOCCSC1=C(C#N)C(c2cccs2)C(C(C)=O)=C(C)N1 (configuration not stated),4.5% (inactive)
9,CC(=O)c1ccc(NC(=O)C2CCC(C)NC2=O)cc1 (configuration not stated),-4.9% (inactive)
10,O=C(NCCC1=CCCCC1)C1CC(=O)N(C2CCCCC2)C1 (configuration not stated),1.5% (inactive)
11,Nc1nc(Cl)nc2c1ncn2[C@H]1C[C@H](O)[C@@H](CO)O1,7.4% (inactive) and 95.9% (active)
12,O=S1(=O)C=C(Sc2nc3ccccc3s2)c2ccccc21,109% (active)
13,CCOC(=O)c1[nH]c(C)c(C(=O)Nc2ccc(C)c(Cl)c2)c1C,-20.5% (inactive)
14,Cc1ccc(-c2nn(CC(=O)NCCN3CCOCC3)c(=O)c3ccccc23)cc1,0.5% (inactive)
15,Cc1cccc(NC(=O)NCCN2C(=O)C3C4C=CC(C4)C3C2=O)c1 (configuration not stated),0.7% (inactive)
16,CCC(c1nnnn1CCc1ccccc1)N(Cc1ccco1)Cc1cc2cc(C)cc(C)c2[nH]c1=O (configuration not stated),10.7% (inactive)
17,Cc1cc(NC(c2cccnc2)c2c(C)[nH]c3ccccc23)no1 (configuration not stated),5.2% (inactive)
18,CC1=C(C)C(=O)NC(Nc2nc(C)c3cc(C)cc(C)c3n2)N1 (configuration not stated),86.5% (active)
19,Clc1ccccc1Cn1nnc2c(Nc3ccccc3)ncnc21,-6.8% (inactive)
20,COC(=O)c1ccc(C)c(NC(=O)CN(c2ccc3c(c2)OCO3)S(C)(=O)=O)c1,-6.6% (inactive)
21,C=CCOC(=O)C1=C(C)OC(N)=C(C#N)C1c1ccccc1F (configuration not stated),6.1% (inactive)
22,O=C(O)CN1CCN(Cc2ccc(F)cc2Cl)C1=O,-10.1% (inactive)
23,CCOc1ccc(N(CC(N)=O)S(=O)(=O)c2ccc(F)cc2)cc1,-0.6% (inactive)
24,CN(C)C=C1C(=O)c2ccccc2C1=O,29.6% (inactive)
25,CCOC(=O)N1CCN(c2c(-c3ccccc3)c3cc(Cl)ccc3[nH]c2=O)CC1,7.4% (inactive)
26,O=C(c1ccc2ccccc2c1)N1CCN(c2ccccc2)CC1,-4.8% (inactive)

row,SMILES,cytotoxicity
1,Cc1sc2ncnc(Sc3nnnn3-c3ccccc3)c2c1C,71% (active)
2,Cc1cc(C(=O)NCCN2CCN(c3cccc(Cl)c3)CC2)n(-c2ccccc2)n1,55.2% (active)
3,Cc1cc(C)c(C#N)c(SCS(=O)Cc2ccccc2)n1 (configuration not stated),-16.4% (inactive)
4,COC(=O)c1c(F)c(F)c(NCCO)c(F)c1F,-3.7% (inactive)
5,CC(=O)Nc1ccc(-n2c(C)nc(=O)c(-c3ccccc3)c2C)cc1,2.9% (inactive)
6,CCOC(=O)C(Cc1c[nH]c2ccccc12)NC(=O)CNC(C)=O (configuration not stated),2.5% (inactive)
7,CCOc1ccc(NC(=O)c2oc3ccccc3c2NC(=O)C(C)C)cc1,11.9% (inactive)
8,Cc1ccc(Nc2nc(N3CCOCC3)c3ccccc3n2)cc1,30.7% (inactive)
9,CCN(c1cccc(C(F)(F)F)c1)S(=O)(=O)c1ccc2c(c1)CCN2C(C)=O,59.5% (active)
10,CCC(C)(C)n1nnnc1C(C(C)C)N1CCC(C(N)=O)CC1 (configuration not stated),5.6% (inactive)
11,COc1ccc(C(=O)n2cnc(N)n2)cc1,2.7% (inactive)
12,Cc1ccc2c(c1)NC(=O)C(CC(=O)N(C)Cc1ccccc1)O2 (configuration not stated),1.5% (inactive)
13,CCOC(=O)c1cn2c3c(c(F)c(F)c(F)c3c1=O)SC(N1CCCC1)=N2,62.5% (active)
14,CCOC(=O)c1c(C)n(C)c2cc(Br)c(C(=O)OC)cc12,9.9% (inactive)
15,N#Cc1c(NC(=O)c2ccc(Br)o2)n(-c2ccccc2)c2nc3ccccc3nc12,54.7% (active)
16,CCOC(=O)N1CCN(C(=O)c2cc3sccc3n2C)CC1,-9.1% (inactive)
17,COc1ccc2c(c1)C(=O)CC(c1ccccc1F)O2 (configuration not stated),-4.1% (inactive)
18,COc1ccc(-c2n[nH]c(C)c2-c2ccc(Cl)cc2)c(O)c1OC,-29.4% (inactive)
19,Cc1ccc(-c2cc(-c3ccc(Cl)cc3)c(C#N)c(N)n2)o1,64.4% (active)
20,Oc1ccccc1-c1cc(-c2cccc(F)c2)n[nH]1,3.1% (inactive)
21,Cc1ccc2nc3ccc(N4CCCC4)nn3c(=O)c2c1,4.6% (inactive)
22,Nc1ccc(-c2nc3ccc(-c4nc5ccccc5o4)cc3[nH]2)cc1,76.2% (active)
23,CCSc1nc2c(c(=O)[nH]c(=O)n2C)n1CC(O)COc1ccccc1C (configuration not stated),-1.3% (inactive)
24,CCCC(=O)Nc1cc(OC)c(OC)cc1C(=O)O,6.8% (inactive)
